{
  "source": "PubChem BioAssay (NCI)",
  "note": "Where “and” joins values, the source holds several entries; their conditions need not be identical. Equal values may be shown once. Compounds without any hit were thinned out: in the full panel of roughly 83,000, 20% have a hit.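 A percent growth of 40 corresponds to 60% growth inhibition; 0 means no net growth; -100 means all cells died. Active threshold: below 10.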 Calls of active or inactive are those of the source.",
  "data": [
    {"tested_on": "SK-MEL-5 melanoma", "assay": "NCI-60 one-dose screen, 48 h (100 = growth as untreated, 0 = no growth, -100 = all killed)", "conditions": "10 µM unless noted", "values": [
      {"smiles": "COc1ccc(C(=O)c2ccc(OC)c(OC)c2OC)cc1", "growth": "18.8% (inactive)"},
      {"smiles": "O=C1/C(=C/c2ccccc2)CN(C(=O)C(Cl)Cl)C/C1=C\\c1ccccc1", "growth": "-32.3% (active)"},
      {"smiles": "C=C(C)[C@@H]1CC[C@]2(C(=O)O)CC[C@]3(C)[C@H](CC[C@@H]4[C@@]5(C)CCC(N)C(C)(C)[C@@H]5CC[C@]43C)[C@@H]12", "note": "(some centres undefined)", "growth": "61% (inactive)"},
      {"smiles": "N#C/C(=C\\c1ccc(Br)cc1)n1nnc2c(F)cccc21", "growth": "-12.1% (active)"},
      {"smiles": "COC1=CC(=O)C(OC)=C(O)C1=O", "growth": "97.8% (inactive)"},
      {"smiles": "CC(C)(C)c1cc(NC(=O)Nc2ccc(-c3cn4c(n3)sc3cc(OCCN5CCOCC5)ccc34)cc2)no1", "growth": "13.5% (inactive) and 9.61% (active)"},
      {"smiles": "COc1cccc(C2C(C#N)=C(N)Oc3cc(OCCCCCC[P+](c4ccccc4)(c4ccccc4)c4ccccc4)ccc32)c1", "note": "(centres undefined)", "growth": "-97.5% (active)"},
      {"smiles": "COc1ccc(-c2ccccc2)cc1-c1c(Nc2cc(Cl)cc(Cl)c2O)c(=O)c1=O", "growth": "-40.7% (active)"},
      {"smiles": "Cc1ccc(S(=O)(=O)Nc2cc(Sc3ccccc3)c(O)c3ccccc23)cc1", "growth": "41.8% (inactive)"},
      {"smiles": "COC(=O)c1[nH]nc(OC)c1C1(C(C#N)c2nc3ccccc3s2)CCCc2ccccc21", "note": "(centres undefined)", "growth": "97.8% (inactive)"},
      {"smiles": "COc1ccc(-c2cc(-c3cccc(Cl)c3)c(C#N)c(=O)[nH]2)c(OC)c1", "growth": "94.2% (inactive)"},
      {"smiles": "Cc1nc(-n2[nH]c(=O)ccc2=O)sc1N=Nc1ccccc1", "growth": "97.4% (inactive)"},
      {"smiles": "COc1ccc(-c2csc(NC(=O)CN3CCN(CCO)CC3)n2)cc1NS(=O)(=O)c1cccc2c(N(C)C)cccc12", "growth": "58.5% (inactive)"},
      {"smiles": "COc1ccc(-c2[nH]c3ccccc3c2-c2ccc(OC)cc2)cc1", "growth": "58.1% (inactive)"},
      {"smiles": "COc1ccc(/C=N\\Nc2nc(SCC(C)C)nc(-c3ccc(OC)cc3)c2C#N)cc1", "growth": "77.2% (inactive)"},
      {"smiles": "CN(C)C(=O)c1cc2cnc(Nc3ccc(-c4csc5c(=S)cc(N6CCOCC6)oc45)cc3)nc2n1C1CCCC1", "growth": "-30.4% (active)"},
      {"smiles": "O=C(Nc1ccc2ncsc2c1)c1csc(Nc2ccc3[nH]ncc3c2)n1", "growth": "9.43% (active)"},
      {"smiles": "NS(=O)(=O)c1ccc(C(=O)N=Nc2c(O)[nH]c3c(F)cccc23)cc1", "growth": "101% (inactive)"},
      {"smiles": "C/C=C(\\C)C(=O)N[C@H]1CC[C@]2(C)C3CC[C@@]4(C)C(CC[C@@H]4C(C)N(C)C)C3CCC2[C@H]1OC(C)=O", "note": "(some centres undefined)", "growth": "-100% (active)"},
      {"smiles": "CC(=O)N1N=C(c2ccc(Nc3nc(Nc4ccc(F)cc4)nc(Nc4ccc(Cl)cc4)n3)cc2)CC1c1ccc(N(C)C)cc1", "note": "(centres undefined)", "growth": "32.4% (inactive)"},
      {"smiles": "ON=C1CCCCCCCC1", "growth": "106% (inactive)"},
      {"smiles": "Cc1ccc(NC(=O)c2sc3nc(C)c(C(=O)c4ccccc4)cc3c2N)cc1", "growth": "94.1% (inactive)"},
      {"smiles": "O=C(/C=C/c1ccc([N+](=O)[O-])cc1)c1ccccc1", "growth": "94.5% (inactive)"},
      {"smiles": "COc1cc(CO)cc2cc3ccccc3nc12", "growth": "105% (inactive)"},
      {"smiles": "O=C(Cc1ccc(F)cc1)c1ccccc1", "growth": "110% (inactive)"},
      {"smiles": "COc1cc(-c2[nH]ncc2Nc2ccc(Cl)cc2)cc(OC)c1OC", "growth": "43.6% (inactive)"},
      {"smiles": "CC1(Cc2ccccc2)CC2=C(C(=O)O1)C(c1ccccc1)NC(=O)N2", "note": "(centres undefined)", "growth": "95% (inactive)"},
      {"smiles": "C=CCN1C=CC(=O)[C@H](O[Si](C)(C)C(C)(C)C)[C@@H]1/C=C/c1ccccc1", "growth": "-84.9% [100 µM] (active)"},
      {"smiles": "Cc1ccc(-c2nc3nc(-c4ccc(Cl)cc4)nc(N4CCCNCC4)c3o2)cc1", "growth": "92.8% (inactive)"},
      {"smiles": "CC1=C2[C@@H](CC1)[C@]1(C)O[C@@](C3CC3)(C[C@H]1OC(=O)CO)[C@H]2OC(=O)/C=C/c1ccccc1", "growth": "92.9% (inactive)"},
      {"smiles": "CCN1CCN(C(=O)[C@]23CC[C@@H](C)[C@H](C)[C@@H]2C2=CC[C@@H]4[C@@]5(C)CCC(=O)C(C)(C)[C@@H]5CC[C@@]4(C)[C@]2(C)CC3)CC1", "growth": "-84.1% (active)"},
      {"smiles": "CCCO/N=C/c1ccccn1", "growth": "104% (inactive) and 108% (inactive)"},
      {"smiles": "CN(C)CCN1C(=O)c2c(c3c4ccccc4n4c3c3c2c2ccccc2n3C2CC(O)C(O)C4(C)O2)C1=O", "note": "(centres undefined)", "growth": "34.4% (inactive)"},
      {"smiles": "CCOC(=O)c1c(-c2ccc(C)cc2)c(C#N)c(=O)n(-c2cccc(C(F)(F)F)c2)c1N", "growth": "101% (inactive)"},
      {"smiles": "CCCCCCCCCCCCCCCC(=O)O[C@@H]1[C@@H](O)[C@@H](O)C([C@H](NC(=O)[C@@H]2C[C@@H](CCC)CN2C)[C@H](C)Cl)O[C@@H]1SC", "note": "(some centres undefined)", "growth": "99.9% (inactive)"},
      {"smiles": "O=C1/C(=C/c2cn(-c3ccccc3)nc2-c2ccccc2)SC(=S)N1c1ccc(Cl)cc1", "growth": "78.5% (inactive)"},
      {"smiles": "CN(C)CCCn1c2c(c3ccc(N4CCNCC4)cc3c1=O)C(=O)c1ccccc1-2", "growth": "28.7% (inactive)"},
      {"smiles": "CCOc1ccccc1NC(=O)c1cc2ccccc2cc1O", "growth": "25.6% (inactive)"},
      {"smiles": "COc1ccc(C/C(C)=C(/c2ccc(OCCN3CCCCCC3)cc2)c2ccc(OC(=O)c3ccccc3)cc2)cc1", "growth": "109% (inactive)"}
    ]}
  ]
}
